Experimental data as given in the supplement of paper PMC6555819.

tested on: PPARg:RXRa 270nM:90nM, anti-RXR (NR concentration 270 nM, RXRa partner concentration 90 nM); assay: PBM binding z-score (relative to random genomic background probes); higher = stronger binding; sequences stand for … in GC…GCGATTGACAGCGTAGAATGAAGG
Summary of the method: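 Random background probes are the reference for binding z-scores. These scores derive from regression-normalized fluorescence on custom Agilent 4×180K protein-binding microarrays incubated 1 h with ligand-free nuclear receptor dimers. Binding was detected with antibodies against each partner (one per run).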

Row | Sequence | PBM binding z-score
1 | CGTCCAAGGTCAAAGGTCACTGAAGAGATGACGG | 9.43
2 | CAAACTAGGTCACGAAAGGGCAAAGTCGAATGAC | 7.9
3 | CGAACTAGGTCACCAGGACCGTGAAGAGGTTGGA | 6.8
4 | CGTCCAAGGTCAATTCTAGGTCAGTGAAAGCATT | 4.59
5 | CGTCCAACGTCAAGGTCAGTGAAAGAGACTCGAA | 0.216
6 | TAGCCTAGGTCATGGGCCAGTTTACCACGCGAAC | 3.88
7 | CGAACTAGGTCACAGGACAGTGAAAGGCGACGTA | 7.37
8 | ATATGTAGGTCATCGGGTCATTCAGTTTGCGCAT | 8.12
9 | CGAACTAGGTCCTTGACAGGACAGTGAATAGTAA | 0.252
10 | AAAATGAGGTTAAGATCAGGGAAACAGAATACAT | 2.67
11 | GCTTACGGGTCAAAGGTTATAGTATGAATAGAAT | 9.15
12 | CGAACTAGCTCAAGGACAGTGAATCTCCGCACGC | -0.53
13 | CGCACTAGGTCACCAGGACAGTGAAGAGGTTGGA | 6.61
14 | CAAACCAGGTCACGAAAGGTCAAAGTCGAATGAC | 7.84
15 | ATACCAAGGTGATCGTGAGTTCGTTGATACTAAC | -0.00894
16 | ACTAGTGGGTCAGCTGAGGTCACACACAATTCGG | 5.68
17 | CAAGCTAGGTCAAGAGGTCAAAGTCCGCTTCCCG | 6.77
18 | GCTATTAGGTGAAAGGGCAACCGAATGATTCTCG | 8.6
19 | CCGACTGGGGCAAAGGTTACGATACTCAGTACGA | 9.56
20 | GGAACTAGGGCAAAGTTGATAGCATCTGTCGACG | 8.84
21 | CCTACTGGGCCAAAAAGGCCATTGATGCCGATAA | 0.7
22 | CCTACTGGGCCACGAAAGGTCCTTGATTCAGTGA | 1.23
